According to the supplement of paper PMC6607015:
Where a name gives a salt, the structure may show the parent alone.

Legend:
Conditions in all cases: compound concentration in added solution (µM; 5 µl added to 20 µl cells): 10; 18 h
A431 [1] = test: LBPA endosome anti-LBPA integrated intensity (sum per cell), Z-score; higher = more LBPA staining
Outline: (§1)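 The data are Z-scores, normalised in AcuityXpress, of integrated LBPA or filipin intensity in each cell, either whole-cell or restricted to LBPA endosomes. HeLa MZ or A431 cells, 3,500 per well in 20 µl, were seeded onto 5 µl of 10 µM compound solution in duplicate 384-well plates and incubated 18 h. Fixed cells were stained and imaged, with intensities extracted by MetaXpress segmentation.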

HeLa MZ [2] = test: as above
Outline: as §1

A431 [3] = test: whole-cell filipin (free cholesterol) integrated intensity, Z-score; higher = more cholesterol staining
Outline: as §1

HeLa MZ [4] = test: as above
Outline: as §1

A431 [5] = test: filipin (cholesterol) integrated intensity within LBPA endosomes, Z-score; higher = more cholesterol in LBPA endosomes
Outline: as §1

HeLa MZ [6] = test: as above
Outline: as §1

Row | Compound | LBPA endosome anti-LBPA integrated intensity (z-score) (A431 [1]) | LBPA endosome anti-LBPA integrated intensity (z-score) (HeLa MZ [2]) | whole-cell filipin (z-score) (A431 [3]) | whole-cell filipin (z-score) (HeLa MZ [4]) | filipin (z-score) (A431 [5]) | filipin (z-score) (HeLa MZ [6])
1 | CCCCc1cc2ccccc2c(OCCN(C)C)n1 [Dimethisoquin hydrochloride] | 2.89 | 2.04 | 2.32 | 0.247 | 2.27 | 0.845
2 | Cc1cc(C(C)(C)C)cc(C)c1CC1=NCCN1 [Xylometazoline hydrochloride] | -0.127 | 0.671 | 0.316 | 0.463 | 0.0924 | 0.303
3 | CCSc1ccc2c(c1)N(CCCN1CCN(C)CC1)c1ccccc1S2 [Thiethylperazine dimalate] | 3.37 | 1.8 | -0.311 | -0.392 | 1.25 | 1.79
4 | COc1ncnc(NS(=O)(=O)c2ccc(N)cc2)c1OC [Sulfadoxine] | -0.426 | -0.662 | 0.0314 | -0.436 | -0.379 | -0.505
5 | Cn1c([N+](=O)[O-])cnc1COC(N)=O [Ronidazole] | -0.617 | -0.899 | -0.075 | -0.4 | -0.579 | -0.485
6 | CC(=O)OCC(=O)[C@@]1(O)CC[C@H]2[C@@H]3CCC4=CC(=O)CC[C@]4(C)[C@H]3[C@@H](O)C[C@@]21C [Cortisol acetate] | -0.325 | -0.845 | -0.384 | -0.119 | -0.306 | -0.404
7 | C[C@@H](O)[C@H]1C(=O)N2C(C(=O)O)=C(SCCNC=N)C[C@H]12 [Imipenem] | -0.41 | 0.231 | -0.414 | 0.00347 | -0.461 | -0.385
8 | O=c1[nH]c(=O)n([C@H]2C[C@H](O)[C@@H](CO)O2)cc1C(F)(F)F [Trifluridine] | -0.394 | 0.648 | 3.04 | 3.8 | -0.544 | -0.762
9 | C[C@H](CCC(=O)O)[C@H]1CC[C@H]2[C@@H]3C(=O)C[C@@H]4CC(=O)CC[C@]4(C)[C@H]3CC(=O)[C@]12C [Dehydrocholic acid] | -0.567 | -0.186 | -0.785 | -0.553 | -0.549 | -0.532
10 | C[C@@H]1CN(c2c(F)c(N)c3c(=O)c(C(=O)O)cn(C4CC4)c3c2F)C[C@H](C)N1 [Sparfloxacin] | -0.202 | 0.876 | 0.309 | 0.295 | -0.322 | -0.143
11 | CC(C)(C)NC[C@H](O)COc1ccccc1C1CCCC1 [Penbutolol sulfate] | 1.31 | 0.815 | 1.46 | 0.313 | 1.3 | 0.914
12 | CCOC(=O)OC(C)OC(=O)[C@@H]1N2C(=O)[C@@H](NC(=O)[C@H](N)c3ccccc3)[C@H]2SC1(C)C (some centres not stated) [Bacampicillin hydrochloride] | -0.503 | -1.29 | -0.749 | -0.787 | -0.467 | -0.528
13 | CCCCNc1ccc(C(=O)OCCOCCOCCOCCOCCOCCOCCOCCOCCOC)cc1 [Benzonatate] | -0.445 | -0.231 | -0.686 | -0.896 | -0.427 | -0.476
14 | CC(C)[C@H](N)C(=O)OCCOCn1cnc2c(=O)nc(N)[nH]c21 [Valacyclovir hydrochloride] | -0.418 | 0.0601 | -0.723 | -0.237 | -0.459 | -0.357
15 | Nc1nc(=O)[nH]cc1F [Flucytosine] | -0.468 | -0.721 | -0.313 | -0.0984 | -0.463 | -0.623
16 | Clc1ccc(C(Cn2ccnc2)OCc2c(Cl)cccc2Cl)c(Cl)c1 (configuration not stated) [Isoconazole] | -0.0559 | 1.26 | -0.00171 | -0.264 | 0.0343 | 0.0567
17 | COc1ccccc1N1CCN(CCCCNC(=O)c2ccc3ccccc3c2)CC1 | 2.82 | 1.25 | 2.45 | 2.22 | 2.37 | 3.33
18 | Fc1ccc(C(c2ccc(F)cc2)N2CCN(C/C=C/c3ccccc3)CC2)cc1 [Flunarizine dihydrochloride] | 0.53 | -0.311 | 0.301 | -0.958 | 0.627 | 0.163
19 | Clc1ccc(Nc2nnc(Cc3ccncc3)c3ccccc23)cc1 [Vatalanib] | -0.715 | -0.947 | -0.382 | -0.477 | -0.573 | -0.345

Row | Compound | LBPA endosome anti-LBPA integrated intensity (z-score) (A431 [1]) | LBPA endosome anti-LBPA integrated intensity (z-score) (HeLa MZ [2]) | whole-cell filipin (z-score) (A431 [3]) | whole-cell filipin (z-score) (HeLa MZ [4]) | filipin (z-score) (A431 [5]) | filipin (z-score) (HeLa MZ [6])
20 | CCOc1ccccc1OCC1CNCCO1 (configuration not stated) [Viloxazine hydrochloride] | -0.217 | 0.639 | -0.124 | -0.0106 | -0.346 | -0.261
21 | CNCCC(Oc1ccc(C(F)(F)F)cc1)c1ccccc1 (configuration not stated) [Fluoxetine hydrochloride] | 2.5 | 0.902 | 0.302 | -0.115 | 2.19 | 1.62
22 | Cc1cc2cc3c(C)cc(=O)oc3c(C)c2o1 [Trioxsalen] | -0.317 | 0.147 | -0.465 | -0.318 | -0.425 | -0.476
23 | CC(C)(C)C(=O)OCOC(=O)[C@@H]1N2C(=O)[C@@H](NC(=O)[C@H](N)c3ccccc3)[C@H]2SC1(C)C [Pivampicillin] | -0.161 | 0.0846 | 0.0929 | -0.0816 | -0.266 | -0.41
24 | CS(=O)(=O)c1ccc(C2=C(c3ccccc3)C(=O)OC2)cc1 [Rofecoxib] | -0.672 | -1.7 | -1.07 | -0.451 | -0.59 | -0.599
25 | CCN(CC)C(=O)c1ccc(O)c(OC)c1 [Ethamivan] | -0.477 | -0.0996 | -0.452 | 0.274 | -0.43 | -0.268
26 | CCCc1nc2c(C)cc(-c3nc4ccccc4n3C)cc2n1Cc1ccc(-c2ccccc2C(=O)O)cc1 [Telmisartan] | -0.132 | 0.924 | 0.0869 | 0.281 | -0.34 | -0.264
27 | CN(C)CCCN1c2ccccc2CCc2ccc(Cl)cc21 [Clomipramine hydrochloride] | 3.59 | 1.91 | 1.1 | -0.141 | 2.35 | 1.89
28 | Cc1ncc([N+](=O)[O-])n1CC(C)O (configuration not stated) [Secnidazole] | -0.291 | -0.288 | -0.203 | -0.327 | -0.374 | -0.579
29 | CC(=O)NC[C@H]1CN(c2ccc(N3CCOCC3)c(F)c2)C(=O)O1 [Linezolid] | -0.619 | -0.712 | -0.597 | -0.713 | -0.583 | -0.674
30 | C[C@H]1[C@H](NC(=O)/C(=N\OC(C)(C)C(=O)O)c2csc(N)n2)C(=O)N1S(=O)(=O)O [Aztreonam] | -0.461 | -0.629 | -0.642 | -0.428 | -0.521 | -0.607
31 | OCCN1CCN(CCCN2c3ccccc3C=Cc3ccccc32)CC1 [Opipramol dihydrochloride] | 0.228 | 1.81 | 0.629 | -0.0646 | 0.712 | 1.15
32 | CN1CCCC(n2nc(Cc3ccc(Cl)cc3)c3ccccc3c2=O)CC1 (configuration not stated) [Azelastine HCl] | 3.18 | 2.26 | 1.79 | 0.915 | 2.29 | 3.01
33 | CO[C@@]1(NC(=O)C2SC(=C(C(N)=O)C(=O)O)S2)C(=O)N2C(C(=O)O)=C(CSc3nnnn3C)CS[C@@H]21 (some centres not stated) [Cefotetan] | -0.675 | -1.41 | -0.843 | -0.864 | -0.604 | -0.594
34 | CN(C)CCCN1c2ccccc2Sc2ccccc21 [Promazine hydrochloride] | 2.06 | 2.59 | 1.2 | -0.208 | 1.35 | 1.31
35 | CCN(CC)CCOC(=O)c1ccc(N)cc1 [Procaine hydrochloride] | -0.324 | 0.381 | -1.04 | -0.86 | -0.492 | -0.418
36 | CN(C)C/C=C(/c1ccc(Br)cc1)c1cccnc1 [Zimelidine dihydrochloride monohydrate] | -0.281 | 0.0916 | -0.265 | -0.387 | 0.179 | 0.387
37 | Cc1ccccc1C(OCCN(C)C)c1ccccc1 (configuration not stated) [Orphenadrine hydrochloride] | -0.188 | 0.0858 | -0.344 | 1.02 | 0.191 | 0.681
